# The list is not random: actives were taken first. Their share in the collection is about 4%.
# Measles CPE – protection of cells from measles virus; Measles virus-infected cells, CPE protection, absorbance; protection (pct of control), % at 4 µM; 140,000 tested, 1.5% active; in the data active = protection mostly above about 24%, no sharp cut-off; inactive = mostly below about 26%
# HSV replic up – HSV replication enhancement | 220,000 tested, 0.005% active | HSV replication augmentation in cells, fold increase | maximum fold increase | AID 1956; in the data active = maximum fold increase above about 1.5; inconclusive = no clear call, values can overlap the other calls; tested in PC3 cells
# Arbovirus anti – blocks arbovirus infection | arbovirus infection cell-based antiviral screen | inhibition, % at 10 µM | 200,000 tested, 0.37% active; in the data active = inhibition above about 30%
# ROMK mod – modulates human ROMK potassium channel activity. P48048. Tet-inducible ROMK, thallium flux fluorescence; actives lie on both sides. B-score at 10 µM. 130,000 tested, 2% active. AID 1918;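 active = signal ratio slope over the read window, or its plate-corrected B-score, at least 3 SD from the plate mean, either direction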;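 also: B-score of the F/F0 ratio slope over 7 to 12 s after thallium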
# Target sequence (P48048 whole entry, looked up): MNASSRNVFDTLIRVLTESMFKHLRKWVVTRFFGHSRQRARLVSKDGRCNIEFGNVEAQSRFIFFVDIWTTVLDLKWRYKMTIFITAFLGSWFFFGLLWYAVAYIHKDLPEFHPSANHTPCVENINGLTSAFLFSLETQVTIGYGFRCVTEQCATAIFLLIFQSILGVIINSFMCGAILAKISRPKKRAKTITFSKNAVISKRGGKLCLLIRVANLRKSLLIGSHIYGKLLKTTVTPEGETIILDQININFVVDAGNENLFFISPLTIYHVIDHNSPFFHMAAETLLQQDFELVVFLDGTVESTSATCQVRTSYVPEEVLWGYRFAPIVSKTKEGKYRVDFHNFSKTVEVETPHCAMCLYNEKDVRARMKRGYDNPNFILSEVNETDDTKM
# KCC2 mod – modulators of human KCC2 chloride dependent transport | KCC2 cells, thallium flux FluoZin-2 fluorescence | B-score of Tl+ flux slope (higher = more flux/activation; lower = inhibition) at 10 µM | AID 1456 | 190,000 tested, 2.2% active | Q9H2X9;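 active = thallium flux slope and its plate-corrected score both differing from the plate sample mean at a set confidence after two filtering rounds, in either direction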;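 also: slope of fluorescence scaled to starting intensity during 10 to 20 s after thallium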
# Starred values were filed as active, the others as inactive; i = inactive; ? = inconclusive; · = no result given.
SMILES,Measles CPE,HSV replic up,Arbovirus anti,ROMK mod,KCC2 mod
O=C(c1ccc2c(=O)n3c(nc2c1)CCCCC3)N1CCN(C(c2ccccc2)c2ccccc2)CC1,42*,i,-34,-0.82,-0.69
N#Cc1ccc(-n2nccc2-c2cnc3n(c2=O)CCS3)cc1,41*,i,9,0.22,-0.61
CCOC(=O)c1c(-c2ccccc2)csc1NC(=S)N(CC)CC,29,i,37*,·,-0.77
COC(=O)c1ccccc1N/C=C/C(=O)c1ccc(Br)cc1,1,i,63*,-0.16,-0.068
CCOC(=O)c1ccc(Nc2nc(=O)c3cccnc3s2)cc1,71*,i,8,-1,·
Clc1ccc(CSc2nnc(-c3ccncc3)o2)cc1,1,i,-29,·,-0.19
CCOC(=O)Cc1csc(NC(=O)c2ccc(Br)s2)n1,15,i,1,·,0.28
COc1ccccc1NC(=O)CN(Cc1ccco1)C(=O)c1cc2ccccc2o1,·,i,-8,-1.4,-2
CCc1nc2ccccc2c(NC(=O)CN2CC(C)CC(C)C2)c1C (centres undefined),·,i,1,-0.83,-0.35
COC(=O)CSC1=C(C#N)C(=O)NC(c2ccccc2)S1 (centres undefined),3,i,2,-0.51,·
CN(C)NC(=S)NC1(C)CCS(=O)(=O)C1 (centres undefined),·,i,·,·,0.37
CCc1ccc(S(=O)(=O)/N=C2/C=C(Sc3ncn[nH]3)C(=O)c3ccccc32)cc1,2,·,-37,-7.8*,-1.2
O=C(O)C1=C[C@@H](c2ccc(C(F)(F)F)cc2)C[C@@H](OCCCCO)O1,·,i,·,·,·
COc1ccc(-c2cc(C(=O)OCC(=O)N(C)C3CCS(=O)(=O)C3)c3ccccc3n2)cc1OC (centres undefined),·,i,-4,2.6,0.16
CC(C)CN1C(=O)c2ccc(C(=O)Nc3nccs3)cc2C1=O,9,·,2,·,-0.4
COC(=O)C1=C(C)Nc2nnnn2C1c1cccnc1 (centres undefined),5,i,-3,·,-0.81
O=c1c2c3c(sc2nc2n1CCCC2)CCC3,36*,i,-8,-1.2,·
CCOC(=O)n1c(=O)[nH]c2ccc(Br)cc21,·,i,6,-0.21,-1.2
Cc1ccc(S(=O)(=O)Nc2cccc(NC(=O)CN3CCCCC3)c2)cc1,63*,i,7,-0.61,-0.37
COc1ccc(S(=O)(=O)n2ccc(-c3ccc4c(c3)CCC(C)(C)O4)n2)cc1,·,i,·,·,-0.65
O=Cc1ccc(-c2cc(Cl)ccc2Cl)[nH]1,·,i,5,-0.89,1
Nc1nc(CSCCO)nc(Nc2ccccc2)n1,32*,i,1,·,·
CCCCC1(C)NC(=S)N2N1C(=S)NC2(C)CCCC (centres undefined),·,i,·,-0.035,0.83
O=c1/c(=C\c2cc([N+](=O)[O-])cc([N+](=O)[O-])c2O)sc2nc3ccccc3n12,·,i,15,-2,-3.3*
CCOC(=O)N1CCC(NC(=O)c2cc(C(=O)Nc3ccc(S(=O)(=O)N4CCCCC4)cc3)ccc2CO)CC1,·,i,3,0.33,0.94
SMILES,Measles CPE,HSV replic up,Arbovirus anti,ROMK mod,KCC2 mod
CCn1nc(C)c(Br)c1-c1nc(-c2cccc(C)c2)no1,·,i,·,·,0.99
O=C(NCCO)c1ccccc1O,26*,i,7,1.3,0.42
COc1ccc(S(=O)(=O)N2CCCN(CC(=O)C(C)(C)C)CC2)cc1,48*,·,5,-0.36,0.56
CC(C)CC(=O)NCCCN1CCN(CCCNC(=O)CC(C)C)CC1,25,i,2,·,1.2
Cn1c(N)c(C(=O)CSc2nc3ccccc3[nH]2)c(=O)n(C)c1=O,·,i,·,0.88,0.18
CCCCN(CCCC)C(=S)NC(=O)c1ccccc1Cl,1,i,-25,2.7*,65*
CNC(=O)c1ccccc1NC(=O)c1cccc(S(=O)(=O)N2CCC(C)CC2)c1,21,i,-12,·,-0.3
CC(C)CCN1CCN(CC#Cc2ccccc2)CC1CCO (centres undefined),·,i,-7,0.44,0.079
O=C(O)c1ccc(CSc2nc(-c3ccccc3)cc(C(F)(F)F)n2)cc1,34*,i,-4,1.1,-2
CCN1C=C(C(=O)OC)C(c2cccc(OC)c2OC)C(C(=O)OC)=C1,·,i,2,0.41,0.57
O=C(c1scc2c1CCCC2)N1CCCCC1,36*,i,1,0.0087,1.5
CCOc1ccc(-n2cc(-c3ccccc3)c3c(SC(C)C(=O)OC)ncnc32)cc1 (centres undefined),19*,i,8,·,0.76
CC(C)(C)OC(=O)N1CCC(CNC(=O)c2ccccc2)CC1,·,i,·,-0.43,-0.29
O=c1c2ccccc2nc(CSc2ncnc3nc[nH]c23)n1-c1cccc(C(F)(F)F)c1,27*,i,-2,·,-0.12
CCCC(=O)Nc1ccccc1-c1nnc(SCC)[nH]c1=O,·,i,·,-0.94,-1.1
COc1ccc(C(=O)N2CCOC2CNC(=O)C(=O)NCc2ccc(Cl)cc2)cc1 (centres undefined),·,i,2,-1.5,-0.22
Cc1ccc(C(=O)N/C(=C\c2cccs2)C(=O)NCc2ccncc2)cc1,47*,i,0,·,0.4
Cc1ccc(C(=O)c2no[n+]([O-])c2C(=O)c2ccc(C)cc2)cc1,0,i,7,-5.1*,-2
CCOC(=O)c1nn(-c2ccccc2C)c2nc(Nc3ccccc3)cc(=O)n12,11,i,7,-0.27,-0.13
O=C(Nc1ccc2c(c1)OCCO2)c1ccc(Cl)c([N+](=O)[O-])c1,20*,i,5,-0.0018,-1.4
CNc1ncnc2sc(-c3ccccc3)cc12,·,i,-8,-1,-0.98
C=CCn1c(=O)c2ccccc2n2c(SCc3cc(=O)n4ccsc4n3)nnc12,66*,i,6,0.46,·
OCCNCc1cc(Br)ccc1OCc1ccccc1,32*,i,7,·,-0.35
Cc1noc(C)c1COC(=O)c1ccc(N(C)C)cc1,·,i,-10,-0.19,0.16
Cc1csc2nc(CSc3ccc(Cl)cc3)cn12,9,i,-2,·,·
SMILES,Measles CPE,HSV replic up,Arbovirus anti,ROMK mod,KCC2 mod
Cc1ccc(NC(=O)CSCC(N)=O)cc1C,40*,i,-1,1.3,0.12
O=C1CN(C(=O)COc2ccc(Br)cc2Br)c2ccccc2N1,·,i,-1,-0.39,0.075
COc1ccc(Br)cc1-c1nc(CCl)cs1,·,i,-1,-0.08,-0.7
O=C1NC(c2ccccc2)=NC1(NS(=O)(=O)c1ccccc1)C(F)(F)F (centres undefined),41*,i,3,·,·
CCOC(=O)NC(NCc1ccccc1)(C(F)(F)F)C(F)(F)F,44*,i,5,·,-0.37
CCC(CC)C(=O)Nc1c(C)n(C)n(-c2ccccc2)c1=O,48*,i,-2,·,0.44
CCCN1C(=O)/C(=C/c2ccc(N3CCOCC3)cc2)NC1=S,·,1.6*,-7,-2.6,-0.6
Cc1ccc(CNc2oc(-c3cccs3)nc2C#N)cc1,5,·,-12,-0.003,·

# High-throughput results from PubChem.
